Laboratory results: PubChem BioAssay AID1508601 (ICCB-Longwood Screening Facility, Harvard Medical School, 2020)
Among all 5,700 compounds or so, about 85 (1%) were called active. This is one part of a sample in which actives are shown more often than they occur. Rule as the data show it: active = p53-positive nuclei above about 36% (passing the limit was not always enough); inactive = the rest.

Legend:
[1] = p53 stabilisation in HPV-positive human cells, imaging, p53-positive nuclei imaging, 24 h, 48 h (AID 1508601); details: 24/48 h
[2] = target: Cellular tumor antigen p53 (Homo sapiens) (UniProt P04637); test: as above; details: 24/48 h, stronger effect = higher value
Sequence of Cellular tumor antigen p53 (Homo sapiens) (P04637 whole entry, looked up): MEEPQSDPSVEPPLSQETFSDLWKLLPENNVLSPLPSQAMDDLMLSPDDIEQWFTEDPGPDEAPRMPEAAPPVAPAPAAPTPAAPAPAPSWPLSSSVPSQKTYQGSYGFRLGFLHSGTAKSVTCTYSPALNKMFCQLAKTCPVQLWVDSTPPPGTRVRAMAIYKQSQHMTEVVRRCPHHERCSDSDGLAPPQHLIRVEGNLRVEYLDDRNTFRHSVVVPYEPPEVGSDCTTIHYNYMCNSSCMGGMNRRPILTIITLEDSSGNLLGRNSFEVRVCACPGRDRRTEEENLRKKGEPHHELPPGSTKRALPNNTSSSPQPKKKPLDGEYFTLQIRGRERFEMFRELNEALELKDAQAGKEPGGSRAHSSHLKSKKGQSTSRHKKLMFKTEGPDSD

[3] = measured here: cell number at 24 h, Library stock concentration: 3.33 mM
[4] = measured here: cell number at 48 h, Library stock concentration: 3.33 mM
[5] = Library stock concentration: 3.33 mM
[6] = measured here: p53 positive nuclei at 24 h, Library stock concentration: 3.33 mM
[7] = measured here: cell number at 24 h, concentration not given here
[8] = measured here: cell number at 48 h, concentration not given here
[9] = measured here: p53 positive nuclei at 24 h, concentration not given here
[10] = measured here: cell number at 24 h, Library stock concentration: 80 uM
[11] = measured here: cell number at 24 h, Library stock concentration: 400 uM
[12] = measured here: cell number at 24 h, Library stock concentration: 2 mM
[13] = measured here: cell number at 24 h, Library stock concentration: 10 mM
[14] = measured here: cell number at 48 h, Library stock concentration: 80 uM
[15] = measured here: cell number at 48 h, Library stock concentration: 400 uM
[16] = measured here: cell number at 48 h, Library stock concentration: 2 mM
[17] = measured here: cell number at 48 h, Library stock concentration: 10 mM
[18] = Library stock concentration: 80 uM
[19] = Library stock concentration: 400 uM
[20] = Library stock concentration: 2 mM
[21] = Library stock concentration: 10 mM
[22] = measured here: p53 positive nuclei at 24 h, Library stock concentration: 80 uM
[23] = measured here: p53 positive nuclei at 24 h, Library stock concentration: 400 uM
[24] = measured here: p53 positive nuclei at 24 h, Library stock concentration: 2 mM
[25] = measured here: p53 positive nuclei at 24 h, Library stock concentration: 10 mM

For `COC(=O)C1C(O)CC[C@H]2CN3CCc4c([nH]c5ccccc45)[C@@H]3C[C@H]12` (some centres not stated), the nuclei count, normalised [1, 3] was 104%, the nuclei count, normalised [1, 4] was 106% and the p53-positive nuclei, normalised [2, 5] was -0.11% (inactive). It also gave a p53-positive nuclei, normalised [2, 6] of -0.356%.

For `CCCCCCCCCCCCCCP(=O)(O)O`, the nuclei count, normalised [1, 7] was 105%, the nuclei count, normalised [1, 8] was 107% and the p53-positive nuclei, normalised ([2]; concentration not given here) was -0.0194% (inactive). The p53-positive nuclei, normalised [2, 9] was -0.0488%.

With `COc1ccc(N(C(=O)Nc2c(C)cccc2C)c2cc(Nc3ccc(N4CCN(C)CC4)cc3OC)ncn2)c(OC)c1` the nuclei count, normalised [1, 10] was 104%, the nuclei count, normalised [1, 11] was 93.8% and the nuclei count, normalised [1, 12] was 82.3%. For the same compound, the nuclei count, normalised [1, 13] was 66%, the nuclei count, normalised [1, 14] was 104% and the nuclei count, normalised [1, 15] was 90.4%. The nuclei count, normalised [1, 16] was 64.8%, the nuclei count, normalised [1, 17] was 66.4% and the p53-positive nuclei, normalised [2, 18] was -0.0182% (inactive). For the same compound, the p53-positive nuclei, normalised [2, 19] was -0.151% (inactive), the p53-positive nuclei, normalised [2, 20] was -0.0629% (inactive) and the p53-positive nuclei, normalised [2, 21] was 0.104% (inactive). The p53-positive nuclei, normalised [2, 22] was -0.103%, the p53-positive nuclei, normalised [2, 23] was -0.0385% and the p53-positive nuclei, normalised [2, 24] was -0.0916%. For the same compound, the p53-positive nuclei, normalised [2, 25] was -0.0741%.

With `COc1cc(C(=O)NCc2ccc(OCCN(C)C)cc2)cc(OC)c1OC` the nuclei count, normalised [1, 7] was 106%, the nuclei count, normalised [1, 8] was 102% and the p53-positive nuclei, normalised ([2]; concentration not given here) was -0.214% (inactive). The p53-positive nuclei, normalised [2, 9] was -0.0679%.

Compound `Cc1cc(C)c(N(Cc2ccccc2)S(=O)(=O)c2ccc(OCCNC(=O)c3cc4ccccc4o3)cc2)c(C(=O)NO)c1` has a nuclei count, normalised ([1]; measured here: cell number at 24 h, Library stock concentration: 46 uM) of 106%, a nuclei count, normalised ([1]; measured here: cell number at 24 h, Library stock concentration: 278 uM) of 102% and a nuclei count, normalised ([1]; measured here: cell number at 24 h, Library stock concentration: 1.67 mM) of 106%. The nuclei count, normalised [1, 13] was 108%, the nuclei count, normalised ([1]; measured here: cell number at 48 h, Library stock concentration: 46 uM) was 108% and the nuclei count, normalised ([1]; measured here: cell number at 48 h, Library stock concentration: 278 uM) was 104%. For the same compound, the nuclei count, normalised ([1]; measured here: cell number at 48 h, Library stock concentration: 1.67 mM) was 111%, the nuclei count, normalised [1, 17] was 119% and the p53-positive nuclei, normalised ([2]; Library stock concentration: 46 uM) was -0.344% (inactive). The p53-positive nuclei, normalised ([2]; Library stock concentration: 278 uM) was -0.116% (inactive), the p53-positive nuclei, normalised ([2]; Library stock concentration: 1.67 mM) was -0.271% (inactive) and the p53-positive nuclei, normalised [2, 21] was 0.0163% (inactive). The p53-positive nuclei, normalised ([2]; measured here: p53 positive nuclei at 24 h, Library stock concentration: 46 uM) was -0.21%, the p53-positive nuclei, normalised ([2]; measured here: p53 positive nuclei at 24 h, Library stock concentration: 278 uM) was -0.21% and the p53-positive nuclei, normalised ([2]; measured here: p53 positive nuclei at 24 h, Library stock concentration: 1.67 mM) was -0.139%. The p53-positive nuclei, normalised [2, 25] was -0.147%.

In the case of `CN(C)Cc1c(C(=O)NCCOc2ccc(C(=O)NO)cc2)oc2ccccc12`, the nuclei count, normalised [1, 3] is reported as 40%, the nuclei count, normalised [1, 4] is reported as 23.5% and the p53-positive nuclei, normalised [2, 5] is reported as 74.6% (active). For the same compound, the p53-positive nuclei, normalised [2, 6] was 61.4%.

Work on `CC(C)C1C(=O)NC(CCCN=C(N)N)C(=O)NCC(=O)NC(CC(=O)O)C(=O)NC(Cc2ccccc2)C(=O)N1C` (configuration not stated) yielded a nuclei count, normalised [1, 10] of 104%, a nuclei count, normalised [1, 11] of 96.6% and a nuclei count, normalised [1, 12] of 88.2%. The nuclei count, normalised [1, 3] was 88.5%, the nuclei count, normalised [1, 13] was 51.2% and the nuclei count, normalised [1, 14] was 94.6%. For the same compound, the nuclei count, normalised [1, 15] was 89.6%, the nuclei count, normalised [1, 16] was 76.5% and the nuclei count, normalised [1, 4] was 85.4%. The nuclei count, normalised [1, 17] was 34.6%, the p53-positive nuclei, normalised [2, 18] was 0.242% (inactive) and the p53-positive nuclei, normalised [2, 19] was 0.104% (inactive). For the same compound, the p53-positive nuclei, normalised [2, 20] was -0.113% (inactive), the p53-positive nuclei, normalised [2, 5] was -0.0271% (inactive) and the p53-positive nuclei, normalised [2, 21] was -0.0215% (inactive). The p53-positive nuclei, normalised [2, 22] was 0.00102%, the p53-positive nuclei, normalised [2, 23] was -0.0368% and the p53-positive nuclei, normalised [2, 24] was -0.0914%. For the same compound, the p53-positive nuclei, normalised [2, 6] was -0.218% and the p53-positive nuclei, normalised [2, 25] was -0.22%.

In the case of `CC(CCC(=O)O)C1CC[C@H]2[C@@H]3C(O)C[C@@H]4CC(O)CC[C@]4(C)[C@@H]3CC[C@]12C` (some centres not stated), the nuclei count, normalised [1, 10] is reported as 103%, the nuclei count, normalised [1, 11] is reported as 104% and the nuclei count, normalised [1, 12] is reported as 103%. It also gave a nuclei count, normalised [1, 13] of 105%, a nuclei count, normalised [1, 14] of 101% and a nuclei count, normalised [1, 15] of 101%. For the same compound, the nuclei count, normalised [1, 16] was 100%, the nuclei count, normalised [1, 17] was 106% and the p53-positive nuclei, normalised [2, 18] was 0.0117% (inactive). The p53-positive nuclei, normalised [2, 19] was -0.178% (inactive), the p53-positive nuclei, normalised [2, 20] was 0.0148% (inactive) and the p53-positive nuclei, normalised [2, 21] was -0.147% (inactive). It also gave a p53-positive nuclei, normalised [2, 22] of 0.00498%, a p53-positive nuclei, normalised [2, 23] of -0.109% and a p53-positive nuclei, normalised [2, 24] of -0.106%. The p53-positive nuclei, normalised [2, 25] was -0.11%.

`OCc1c[nH]c2ccccc12` gave a nuclei count, normalised [1, 10] of 116%, a nuclei count, normalised [1, 11] of 113% and a nuclei count, normalised [1, 12] of 124%. It also gave a nuclei count, normalised [1, 3] of 121%, a nuclei count, normalised [1, 13] of 113% and a nuclei count, normalised [1, 14] of 111%. The nuclei count, normalised [1, 15] was 105%, the nuclei count, normalised [1, 16] was 115% and the nuclei count, normalised [1, 4] was 105%. The nuclei count, normalised [1, 17] was 106%, the p53-positive nuclei, normalised [2, 18] was -0.0881% (inactive) and the p53-positive nuclei, normalised [2, 19] was 0.33% (inactive). The p53-positive nuclei, normalised [2, 20] was 0.0198% (inactive), the p53-positive nuclei, normalised [2, 5] was -0.0843% (inactive) and the p53-positive nuclei, normalised [2, 21] was -0.042% (inactive). For the same compound, the p53-positive nuclei, normalised [2, 22] was -0.0144%, the p53-positive nuclei, normalised [2, 23] was 0.188% and the p53-positive nuclei, normalised [2, 24] was 0.151%. It also gave a p53-positive nuclei, normalised [2, 6] of -0.374% and a p53-positive nuclei, normalised [2, 25] of 0.0508%.

With `O=C(C=Cc1ccc(CN(CCO)CCc2c[nH]c3ccccc23)cc1)NO` the nuclei count, normalised [1, 3] was 37.8%, the nuclei count, normalised [1, 4] was 20.4% and the p53-positive nuclei, normalised [2, 5] was 113% (active). It also gave a p53-positive nuclei, normalised [2, 6] of 94.4%.

For `O=C(O)CCCc1c[nH]c2ccccc12`, the nuclei count, normalised [1, 3] was 110%, the nuclei count, normalised [1, 4] was 101% and the p53-positive nuclei, normalised [2, 5] was -0.0398% (inactive). The p53-positive nuclei, normalised [2, 6] was 2.53%.
